Measurements: PubChem BioAssay (NCI)
Compounds without any hit were thinned out: in the full panel of roughly 83,000, 20% have a hit.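 Testing used 96-well plates and a 48-hour single-concentration exposure. Example: -40 means 40% of the starting cells died.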 Unmarked numbers belong to inactive results. The source made the active and inactive calls. The calls were made as follows: active = growth percent below 10; inactive = the rest.

Columns and labels:
Test in all cases: NCI-60 one-dose screen, 48 h (100 = growth as untreated, 0 = no growth, -100 = all killed)
Conditions in all cases: 10 µM unless noted
[1] = test system: EKVX NSCLC
[2] = test system: SN12C renal
[3] = test system: UO-31 renal
[4] = test system: TK-10 renal
[5] = test system: ACHN renal
[6] = test system: CAKI-1 renal
[7] = test system: A498 renal
[8] = test system: MOLT-4 leukemia
[9] = test system: SR leukemia

Compound	growth [1]	growth [2]	growth [3]	growth [4]	growth [5]	growth [6]	growth [7]	growth [8]	growth [9]
Oc1ccc(-c2nn(-c3ccccc3)cc2-c2nc3ccccc3s2)cc1	79.5%	85.3%	55.4%	142%	91.1%	82%	81.7%	87.8%	75.4%
Cc1nn(-c2ccccc2)c2c1oc(=O)c1cc(Cl)ccc12	93.2%	101%	102%	111%	101%	84.9%	90.9%	134%	
Cc1cc(NC(=O)Nc2cc(Cl)ccc2C)no1	87%	109%	96.2%	231%	103%	96.1%	133%	97.5%	59.4%
COc1cc(C2NC(c3ccc(Cl)cc3)C(C)C(=NC(=O)c3cnccn3)C2C)cc(OC)c1OC (stereo not drawn)	99.3%	107%	83%	103%	102%	84.7%	112%	85.3%	106%
N=C(N)/N=C(\CCc1nc2ccccc2[nH]1)c1nc2ccccc2[nH]1	92.7%	85.6%	67.6%	105%	92.3%	93.6%	111%	107%	83.9%
ClC1=C(Cl)C(Cl)=C(Cl)C1=Cc1ccc(Cl)cc1	-22.6% (active)	47.2%	-56.9% (active)	8.54% (active)	29%	-63.5% (active)	27.2%	0.492% (active)	-14.1% (active)
O=C(NCCc1ccccc1)C1CCC(=O)N1Cc1ccc(Br)cc1 (stereo not drawn)	103%	104%	92.6%	99.7%	107%	100%	88.3%	94%	102%
CC(=O)c1cc(C(=O)c2ccc3c(c2)Sc2ccccc2N3)c2c(C)cc(C)cn12	34.3%	20.7%	22.5%	34.6%	12.2%	9.64% (active)	-27.3% (active)	19.2%	5.45% (active)
c1ccc2cc(C[n+]3ccn(CCCCCCCn4cc[n+](Cc5ccc6ccccc6c5)c4)c3)ccc2c1	27.9%	24.2%	76.7%	70.6%	60.2%	91.9%	-3.36% (active)	56.1%	50.9%
CN1CCCC1c1cccnc1 (stereo not drawn)	123%	94.2%	97%	132%	99%	120%	94.1%	101%	85.7%
CC12CCC3C(CCC4CC(=O)/C(=C\O)CC43C)C1CCC(=O)O2 (stereo not drawn)	106%	107%	55.9%	115%	109%	105%	115%	106%	
C=CCCCCCCCCC(=O)[O][Sn]([CH2]CCC)([CH2]CCC)[CH2]CCC	-55.1% (active)	-82% (active)	-88.7% (active)	-92.2% (active)	-99.6% (active)	-89.4% (active)	-97.3% (active)	4.17% (active)	8.68% (active)
Oc1[nH]c2ccc(Cl)cc2c1/C=c1/ccc2c(c1)N=C(c1ccc(C(F)(F)F)cc1)N=2	87.4%	88.3%	62.2%	88.4%	57%	54.3%	95.4%	21.3%	25.9%
Cn1cc(-c2csc(-c3c[nH]c4ncccc34)n2)c2cc(F)cnc21	51.9%	78.1%	55.6%	54.3%	53.3%	45.1%	70.4%	80.5%	
CC(=O)NC1(C(=O)O)CCCC1	112%	114%	99.9%	117%	105%	111%	105%	109%	108%
CC1=C(C(=O)Nc2ccccc2)C(c2ccc3c(c2)OCCO3)NC(=O)N1 (stereo not drawn)	112%	100%	87%	133%	104%	95.6%	101%	101%	92.9%

Compound	growth [1]	growth [2]	growth [3]	growth [4]	growth [5]	growth [6]	growth [7]	growth [8]	growth [9]
CCCc1nn(C)c2c(=O)[nH]c(-c3cc(S(=O)(=O)N4CCN(C)CC4)ccc3OCC)nc12	95.1%	102%	78.7%	113%	92.8%	80.2%	103%	94.8%	
CC(=O)n1c2ccccc2c2ccccc21	103%	107%	83.6%	115%	117%	97.5%	95.1%	104%	
CCCCCCCCSc1ncnc2c1ncn2CO	55.5%	76.4%	86.6%	89.9%	81%	72.6%	106%	85.8%	115%
CN(C)CCCN1c2nc3ccccc3cc2Sc2cc3ccccc3nc21	-50.9% (active)	-22.4% (active)	-22.7% (active)	-78.2% (active)	-100% (active)	-17.2% (active)	-5.96% (active)	-57.9% (active)	-38.2% (active)
O=C(/C=C/c1cc2ccccc2[nH]c1=O)c1ccc(O)cc1	87.5%	47.5%	45.6%	50.1%	66.2%	40.9%	56.2%	30.9%	-0.193% (active)
Clc1cc(Cl)c(OCC#CI)cc1Cl	98.8%	53.7%	38.4%	69.8%	2.93% (active)	15.7%	119%	41.5%	11.4%
COc1c(O)cc2oc3cc(O)c(CC=C(C)C)c(O)c3c(=O)c2c1C/C=C(\C)CCC=C(C)C	81.5%	-8.91% (active)	58.3%	37.3%	22.6%	79.3%	120%	6.16% (active)	-18.2% (active)
Cc1ccccc1NC(=O)c1cc2ccccc2cc1O	43.8%	30.2%	-8.7% (active)	60.1%	34%	41.4%	43%	14.2%	
C=C(C)[C@@H]1C[C@H](O)Cc2cc(Cl)cc(Cl)c2N1	84.3%	96.9%	81.4%	98.7%	95.9%	91.6%	87.2%	88.3%	108%
S=C(c1ccccc1)N1CCN(c2cccc(Cl)c2)CC1	99.5%	100%	93.2%	110%	104%	88.7%	64.6%	85.2%	82.4%
CCn1c2ccccc2c2ccc(C(C)=O)cc21	99.2%	114%	106%	105%	98.1%	94.1%	83.8%	96.8%	97.8%
Cc1ccc(C(C)C)cc1NC(=O)Nc1ccc([N+](=O)[O-])cc1	15.6%	10.9%	-0.838% (active)	16.8%	7.86% (active)	10.5%	7.54% (active)	-23% (active)	3.13% (active)
O=C(Nc1cccc2ccccc12)c1cc2c(cc1Br)OCO2	92.9%	107%	99.2%	172%	94.2%	101%	126%	91.5%	71.5%
Cc1ccc(C(O)C2=CC(=O)c3ccccc3C2=O)cc1 (stereo not drawn)	91.2%	94.9%	73.2%	118%	86.7%	100%	95.9%	94.7%	90%
O=Nc1ccc(O)c(=O)cc1	72.5%	14.3%	-36% (active)	14.6%	1.32% (active)	-7.71% (active)	145%	14%	2.22% (active)
